Test results reported in PubChem BioAssay (NCI).
About 79,000 compounds went through this panel and 15% of them were active in at least one assay; those are over-represented in the sample as a whole. Activity calls are given as the source filed them. Cut-off read from the data, not from the text of the source: active = growth inhibition above about 70%; inactive = the rest.

Assay: NCI Yeast Anticancer Drug Screen. Data for the rad50 strain (AID 155);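 note: 0% = growth of vehicle-only cultures of the same strain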
Conditions: S. cerevisiae rad50 strain growth inhibition; at 1.2 µM; hits give high values
Outline: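 Inhibition values express reduced yeast growth in compound-treated cultures relative to vehicle-treated controls.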

Compound | growth inhibition
CCOP(=O)(OCC)C(Cc1ccccc1)N=C(c1ccccc1)c1ccccc1 (stereo not drawn) | -12% (inactive)
CCc1ncnc2cc(OCC3CO3)c(OC)cc12 (stereo not drawn) | 23% (inactive)
CCOC(=O)[C@H]1Nc2ccccc2C2c3ccccc3CC21 (stereo partly drawn) | -6% (inactive)
O=CNc1ccc2c(c1)C(=O)c1ccccc1-2 | 13% (inactive)
CCOc1ccc2c(c1)c(CC(=O)O)cn2C | -6% (inactive)
OC1CSCCCSCCSCCCSC1 | -28% (inactive)
N#Cc1c(N)[nH]c2ccc(Sc3ccccc3)cc12 | 1% (inactive)
Cc1ccc(-c2ccc(Nc3c4ccccc4nc4ccccc34)cc2)cn1 | 15% (inactive)
c1ccc2c(c1)NC(NC1Nc3ccccc3N1)N2 | 1% (inactive)
OC(COc1cccc2ccccc12)CN1CCOCC1 (stereo not drawn) | 11% (inactive)
CCC/C(Cl)=N\OC(=O)Nc1ccc(Br)cc1 | 32% (inactive)
COc1ccc(/C=C2\SC(=S)N(/C=C/c3nc4ccccc4[nH]c3=O)C2=O)cc1OC | -2% (inactive)
O=C(NNc1ccnc2cc(Cl)ccc12)/C(=C\c1ccccc1Cl)NC(=O)c1ccccc1 | -1% (inactive)
CSC1=NNC(SC)=NN1 | -4% (inactive)
Cc1c(C2=C(Br)C(=O)N(C)C2=O)c(=O)n(C)c(=O)n1C | 6% (inactive)
NCCNc1ccc(NCCN)c2c1C(=O)c1c(O)ccc(O)c1C2=O | 20% (inactive)
Cn1c(=O)c(-c2ccccc2)c(N=[N+]=[N-])c2ccccc21 | 14% (inactive)
CCCCCCCCCCCCCCCCCCOCC(O)COP(=O)(O)OCC1OC(n2cc(F)c(=O)[nH]c2=O)CC1O (stereo not drawn) | 18% (inactive)
CCS(=O)(=O)c1ccc(/C=C/C=N/NC(=S)NCC(C)C)cc1 | 6% (inactive)
CCC(=O)Oc1c(Cl)cc(Cl)c2ccccc12 | -5% (inactive)

Compound | growth inhibition
COc1cc2c3c(cccc3c1)C(=O)N(CCN(C)C)C2=O | 10% (inactive)
CN(C)c1ccc(C(C#N)=C(C#N)C#N)cc1 | -2% (inactive)
O=C(CCCN1CCC2(CC1)CC(=O)N(N1CCCCCC1)C2=O)c1ccc(F)cc1 | 29% (inactive)
O=C1C2C(C(=O)N1c1ccc(OCc3ccccc3)cc1)C1c3ccccc3C2C2CCCCN21 (stereo not drawn) | 3% (inactive)
CCN(CC)CCC(=O)c1ccc(Oc2ccc(F)cc2)cc1 | -5% (inactive)
O=Nc1c(NO)ccc2nn(-c3ccccc3)nc12 | 12% (inactive)
CC(=O)SCCC[Si](C)(C)CCCSC(C)=O | 1% (inactive)
O=C(O)C1CCCCC1c1c2ccc(=O)c(O)c-2oc2c(O)c(O)ccc12 (stereo not drawn) | -12% (inactive)
Cc1ccc(NN(NC(=O)OC(C)C)C(=O)OC(C)C)cc1 | -1% (inactive)
O=C1c2ccccc2C(=O)c2cc(CBr)ccc21 | 2% (inactive)
Cc1c(C(Cc2ccccc2N(C)C(=O)/C=C\C(=O)O)c2c[nH]c3ccccc23)c2ccccc2n1C (stereo not drawn) | 1% (inactive)
CC(C)/C(Cl)=N\OC(=O)Nc1ccc(F)cc1 | 5% (inactive)
O=C1OC(=O)C2CCCC3CCCC1C32 (stereo not drawn) | 17% (inactive)
CCOC(=O)C(NC(=O)c1ccccc1)(N1CCN(c2cc3c(cc2F)c(=O)c(C(=O)O)cn3C2CC2)CC1)C(F)(F)F (stereo not drawn) | 0% (inactive)
COc1ccc(NC(=S)N/N=C(\c2ccccc2)c2ccccn2)cc1 | 0% (inactive)
C=CCC1=C(C)C(OC(=O)/C=C/c2ccccc2)CC1=O (stereo not drawn) | 2% (inactive)
NNc1c(F)c(F)cc(F)c1F | -15% (inactive)
COP(=O)(OC)/C(=C\C1=CN(C(c2ccccc2)(c2ccccc2)c2ccccc2)CN1)NC=O | -14% (inactive)
COC(=O)c1cc(-c2ccc(C)cc2)[nH]c(=O)c1C#N | -1% (inactive)

Same assay, conditions: S. cerevisiae rad50 strain growth inhibition; at 3.7 µM; hits give high values

Compound | growth inhibition
CCOP(=O)(OCC)C(Cc1ccccc1)N=C(c1ccccc1)c1ccccc1 (stereo not drawn) | -7% (inactive)
CCc1ncnc2cc(OCC3CO3)c(OC)cc12 (stereo not drawn) | 44% (inactive)
CCOC(=O)[C@H]1Nc2ccccc2C2c3ccccc3CC21 (stereo partly drawn) | -9% (inactive)
O=CNc1ccc2c(c1)C(=O)c1ccccc1-2 | 22% (inactive)
CCOc1ccc2c(c1)c(CC(=O)O)cn2C | 7% (inactive)
OC1CSCCCSCCSCCCSC1 | -27% (inactive)
N#Cc1c(N)[nH]c2ccc(Sc3ccccc3)cc12 | 0% (inactive)
Cc1ccc(-c2ccc(Nc3c4ccccc4nc4ccccc34)cc2)cn1 | 60% (inactive)
c1ccc2c(c1)NC(NC1Nc3ccccc3N1)N2 | 5% (inactive)
OC(COc1cccc2ccccc12)CN1CCOCC1 (stereo not drawn) | 19% (inactive)
CCC/C(Cl)=N\OC(=O)Nc1ccc(Br)cc1 | 40% (inactive)
COc1ccc(/C=C2\SC(=S)N(/C=C/c3nc4ccccc4[nH]c3=O)C2=O)cc1OC | -5% (inactive)
O=C(NNc1ccnc2cc(Cl)ccc12)/C(=C\c1ccccc1Cl)NC(=O)c1ccccc1 | 4% (inactive)
CSC1=NNC(SC)=NN1 | 0% (inactive)
Cc1c(C2=C(Br)C(=O)N(C)C2=O)c(=O)n(C)c(=O)n1C | 15% (inactive)
NCCNc1ccc(NCCN)c2c1C(=O)c1c(O)ccc(O)c1C2=O | 78% (active)
Cn1c(=O)c(-c2ccccc2)c(N=[N+]=[N-])c2ccccc21 | 7% (inactive)
CCCCCCCCCCCCCCCCCCOCC(O)COP(=O)(O)OCC1OC(n2cc(F)c(=O)[nH]c2=O)CC1O (stereo not drawn) | -10% (inactive)
CCS(=O)(=O)c1ccc(/C=C/C=N/NC(=S)NCC(C)C)cc1 | 3% (inactive)
CCC(=O)Oc1c(Cl)cc(Cl)c2ccccc12 | -4% (inactive)

Compound | growth inhibition
COc1cc2c3c(cccc3c1)C(=O)N(CCN(C)C)C2=O | 0% (inactive)
CN(C)c1ccc(C(C#N)=C(C#N)C#N)cc1 | -8% (inactive)
O=C(CCCN1CCC2(CC1)CC(=O)N(N1CCCCCC1)C2=O)c1ccc(F)cc1 | 26% (inactive)
O=C1C2C(C(=O)N1c1ccc(OCc3ccccc3)cc1)C1c3ccccc3C2C2CCCCN21 (stereo not drawn) | 11% (inactive)
CCN(CC)CCC(=O)c1ccc(Oc2ccc(F)cc2)cc1 | -21% (inactive)
O=Nc1c(NO)ccc2nn(-c3ccccc3)nc12 | 42% (inactive)
CC(=O)SCCC[Si](C)(C)CCCSC(C)=O | 2% (inactive)
O=C(O)C1CCCCC1c1c2ccc(=O)c(O)c-2oc2c(O)c(O)ccc12 (stereo not drawn) | -22% (inactive)
Cc1ccc(NN(NC(=O)OC(C)C)C(=O)OC(C)C)cc1 | 0% (inactive)
O=C1c2ccccc2C(=O)c2cc(CBr)ccc21 | 14% (inactive)
Cc1c(C(Cc2ccccc2N(C)C(=O)/C=C\C(=O)O)c2c[nH]c3ccccc23)c2ccccc2n1C (stereo not drawn) | -2% (inactive)
CC(C)/C(Cl)=N\OC(=O)Nc1ccc(F)cc1 | 10% (inactive)
O=C1OC(=O)C2CCCC3CCCC1C32 (stereo not drawn) | 68% (inactive)
CCOC(=O)C(NC(=O)c1ccccc1)(N1CCN(c2cc3c(cc2F)c(=O)c(C(=O)O)cn3C2CC2)CC1)C(F)(F)F (stereo not drawn) | 5% (inactive)
COc1ccc(NC(=S)N/N=C(\c2ccccc2)c2ccccn2)cc1 | 1% (inactive)
C=CCC1=C(C)C(OC(=O)/C=C/c2ccccc2)CC1=O (stereo not drawn) | 1% (inactive)
NNc1c(F)c(F)cc(F)c1F | -22% (inactive)
COP(=O)(OC)/C(=C\C1=CN(C(c2ccccc2)(c2ccccc2)c2ccccc2)CN1)NC=O | -32% (inactive)
COC(=O)c1cc(-c2ccc(C)cc2)[nH]c(=O)c1C#N | -2% (inactive)
